# Results taken from PubChem BioAssay AID1159580 (chemical genetic matrix, 2015).
# Among all 5,500 compounds or so, about 2,000 (36%) were called active. About 18% were inconclusive and are not listed. The list shows a part of the results. Values without a mark were called inactive. Rule as the data show it: active = normalized growth mostly below about 0.91 (no sharp cut-off); inconclusive = no clear call, values can overlap the other calls; inactive = mostly above about 0.92.
# Experiment: chemical genetic growth profiling, strain panel (AID 1159580);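 also: tested at 20 µM; growth read once vehicle control cultures reached saturation at 30 °C; 1 = growth at the plate median or of vehicle wells; lower values mean less growth of the strain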
# Conditions: S. cerevisiae deletion strains, growth OD
structure (smiles),measurement,setting,value
CCCCCCCC/C=C\CCCCCCCC(=O)NCCc1ccc(O)c(O)c1,normalized growth,"locus YAL040C, strain CLN3, stronger effect = lower value",1.01
same,normalized growth,"locus YCL061C, strain MRC1 (second series), stronger effect = lower value",0.987
same,normalized growth,"locus YDR363W, strain ESC2, stronger effect = lower value",0.981
same,normalized growth,"locus YER002W, strain NOP16, stronger effect = lower value",1
same,normalized growth,"locus YGR229C, strain SMI1, stronger effect = lower value",0.811 (active)
same,normalized growth,"locus YMR307W, strain GAS1, stronger effect = lower value",0.987
same,normalized growth,"locus YNL153C, strain GIM3, stronger effect = lower value",0.811 (active)
same,normalized growth,"locus YNL175C, strain NOP13, stronger effect = lower value",0.999
same,normalized growth,"locus YNL197C, strain WHI3, stronger effect = lower value",0.987
same,normalized growth,"locus YNL224C, strain SQS1, stronger effect = lower value",1.02
same,normalized growth,"locus YOR083W, strain WHI5 (second series), stronger effect = lower value",0.876
same,normalized growth,"locus YPL055C, strain LGE1, stronger effect = lower value",1
same,normalized growth,"locus YPL241C, strain CIN2, stronger effect = lower value",0.993
